Source: PubChem BioAssay (several laboratories)
hgDAF-12 ag: activates the H. glycines DAF-12 receptor ligand-binding domain; HEK293 GAL4-hgDAF12 UAS-luciferase reporter, agonist luminescence; normalized to butyrate control; 1.8% of 370,000 active; activation, % at 6.8 µM;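 active means activation above a cutoff set at the mean of all screened compounds plus 3 SD, cut at about 10% in these data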;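 further: 0% = DMSO wells and 100% = sodium butyrate wells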
NR1D1 modulator: Rev-erb alpha (human) modulation; P20393; Rev-erbα–FITC-DNA binding, fluorescence polarization, 90 min; activity, % at 10 µM; 0.79% of 370,000 active;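 active means activity above about 14%, limit read from the data; passing the limit was not always enough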;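 further: 0% = DMSO wells with 35 nM protein and 100% = DMSO wells with 750 nM protein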
DAX1 inh-1: blocks DAX1 repression of SF-1 activated StAR promoter; HEK293T StAR-luciferase reporter, SF-1/DAX-1 repression relief; inhibition, % at 6.8 µM; AID 652010; 1.1% of 370,000 active;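 active means inhibition above the mean over all tested compounds plus 3 SD, cut at about 3.6% in these data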;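 further: 0% = DAX-1 cells with DMSO and 100% = cells lacking DAX-1 with DMSO; higher inhibition means more luminescence from relief of DAX-1 repression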
ssDAF-12 act: activates DAF-12 receptor from parasite S. stercoralis; 1% of 370,000 active; activation, % at 6.8 µM; HEK293 ssDAF-12/GRIP1 lit1-tk-luc reporter, luminescence; % of 3 µM dafachronic acid response;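 active means activation above the mean over all tested compounds plus 3 SD, cut at about 0.9% in these data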;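 further: 0% = DMSO-only wells and 100% = 3 µM delta7-dafachronic acid wells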
hcDAF-12 act: H. contortus DAF-12 activation, primary screen; AID 652067; activation, % at 6.8 µM; HEK293 hcDAF-12 lit1-tk-luc reporter, luminescence; 0% DMSO, 100% Δ7-dafachronic acid; 1.4% of 370,000 active;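 active means activation above the mean of all tested compounds plus 3 SD, cut at about 5.5% in these data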;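 further: 100% = response to 3 µM Δ7-dafachronic acid high control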
DAX1 inh-2: inhibitors of human orphan nuclear receptor DAX1 (NR0B1); P51843; HEK293 Gal4-DAX1 luciferase reporter, luminescence; inhibition, % at 6.75 µM; 0.99% of 340,000 active; AID 504766;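 active means inhibition above the mean over all tested compounds plus 3 SD, cut at about 4.2% in these data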;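 further: 0% = DAX1-transfected cells with DMSO and 100% = empty-vector control cells with DMSO; inhibition shows as a rise in luminescence from relieved DAX1 repression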
Target sequence (P51843 207-470 limits assumed): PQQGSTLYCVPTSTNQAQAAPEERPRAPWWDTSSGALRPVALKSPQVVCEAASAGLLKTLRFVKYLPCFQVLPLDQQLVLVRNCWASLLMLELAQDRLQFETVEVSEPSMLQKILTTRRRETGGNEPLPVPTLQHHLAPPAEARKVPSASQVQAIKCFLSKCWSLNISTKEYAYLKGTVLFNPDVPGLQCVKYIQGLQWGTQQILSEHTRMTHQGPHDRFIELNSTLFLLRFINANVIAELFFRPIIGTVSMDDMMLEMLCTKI
DAX1 conf: NR0B1 (human) inhibition, confirmation. HEK293T StAR-promoter luciferase reporter, SF-1/DAX-1 repression. shares compounds with DAX1 inh-1. inhibition, % at 6.8 µM. 87% of 2,400 active;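 active means inhibition above the average of every tested compound plus 3 SD, cut at about 3.8% in these data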;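 further: 0% = DAX-1 cells with DMSO and 100% = no DAX-1 control cells with DMSO; active compounds raise luminescence by relieving repression of the StAR reporter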
Target sequence (P51843 whole entry, looked up): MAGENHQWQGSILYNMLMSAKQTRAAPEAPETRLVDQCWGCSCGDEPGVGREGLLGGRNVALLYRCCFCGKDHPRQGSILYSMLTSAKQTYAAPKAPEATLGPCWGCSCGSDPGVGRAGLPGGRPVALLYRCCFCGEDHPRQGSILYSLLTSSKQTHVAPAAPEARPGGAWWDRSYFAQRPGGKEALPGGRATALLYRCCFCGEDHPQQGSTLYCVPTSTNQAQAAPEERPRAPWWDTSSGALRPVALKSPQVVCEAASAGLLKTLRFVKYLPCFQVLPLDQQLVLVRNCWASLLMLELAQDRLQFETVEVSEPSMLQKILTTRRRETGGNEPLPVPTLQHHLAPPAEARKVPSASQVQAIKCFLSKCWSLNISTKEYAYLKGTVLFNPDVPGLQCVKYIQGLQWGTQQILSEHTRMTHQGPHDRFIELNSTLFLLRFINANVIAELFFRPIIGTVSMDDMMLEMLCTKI
SF1 AF2mut Luc: nonselective inhibitor or artifact in SF-1 mutant DAX1 counter-screen; shares compounds with DAX1 inh-1; HEK293 StAR-luciferase, SF-1 AF2 mutant, luminescence; inhibition, % at 6.8 µM; 78% of 2,400 active; AID 652136;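 active means inhibition above the mean of all tested compounds plus 3 SD, cut at about 3% in these data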;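 further: 0% = DAX-1 transfected cells with DMSO and 100% = cells without DAX-1 with DMSO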
LXRb hcDAF ctr: LXR-beta agonism as hcDAF-12 counter-screen; activation, % at 6.8 µM; HEK293 Gal4-LXR tk-luc reporter, luminescence, 24 h; normalized: DMSO 0%, positive control 100%; AID 743027; shares compounds with hcDAF-12 act; 3,400 tested, under 10 active;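 active means mean percent activation of the reporter above a cutoff set as the average over tested compounds plus their standard deviation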
hcDAF12 conf: confirmation of H. contortus DAF-12 agonists; shares compounds with hcDAF-12 act; HEK293 hcDAF-12 lit1-tk-luc reporter, luminescence; % of Δ7-dafachronic acid response; activation, % at 6.8 µM; 61% of 3,400 active; AID 743032;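 active means mean activation across triplicate tests above the threshold derived from the earlier primary screen, cut at about 5.5% in these data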;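 further: 0% = DMSO only wells and 100% = 3 µM Δ7-dafachronic acid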
hgDAF12 ag: confirmation of H. glycines DAF-12 agonists; activation, % at 6.8 µM; 80% of 3,300 active; HEK293 GAL4-hgDAF12 luciferase reporter, agonist mode; percent of butyrate response; shares compounds with hgDAF-12 ag;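 active means mean activation over triplicate wells above the hit cutoff derived from the earlier primary screen, cut at about 11% in these data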;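 further: 0% = DMSO low control and 100% = 2 mM sodium butyrate high control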
LXRb DAF12 ctr: LXR-beta agonism as DAF-12 counter-screen | shares compounds with hgDAF-12 ag | HEK293 Gal4-LXR luciferase reporter, 24 h | activation, % at 6.8 µM | 3,300 tested, under 10 active | AID 743051;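 active means mean activation of the triplicate above a set limit carried over from the primary screen, none filed active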
Numbers without * were called inactive. Shown are actives, neighbours in structure and some others; about 4.8% of the full set was active somewhere.

`CC(=O)Nc1cc2nc3ccccc3oc-2cc1=O` gave hgDAF-12 ag -5, NR1D1 modulator -2, DAX1 inh-1 -3, ssDAF-12 act -1 and hcDAF-12 act -2.
N#Cc1cccc(OC[C@@H](O)CN2CCC(C(O)(c3ccccc3)c3ccccc3)CC2)c1 was read as hgDAF-12 ag 1, NR1D1 modulator 1, DAX1 inh-1 1, ssDAF-12 act -1 and hcDAF-12 act -2.
`Clc1ccccc1Nc1nc2ccccc2o1` gave hgDAF-12 ag 13*, NR1D1 modulator -8, DAX1 inh-1 9.3*, ssDAF-12 act 1.2*, hcDAF-12 act 11*, DAX1 inh-2 1, DAX1 conf 14*, SF1 AF2mut Luc 9.0*, LXRb hcDAF ctr 1, hcDAF12 conf 10*, hgDAF12 ag 23* and LXRb DAF12 ctr 1.
CCCCCNC(=O)C(c1ccc(OC)cc1)n1c(=O)c(-c2cc3ccccc3[nH]2)nc2ccccc21 (stereo not given) was read as hgDAF-12 ag 2, NR1D1 modulator 0, DAX1 inh-1 1, ssDAF-12 act 0 and hcDAF-12 act 4.
Screening COC(=O)[C@]12C[C@H](CC(=O)N3CCCC3)C(=O)N(Cc3ccc4c(c3)OCO4)C1=C[C@H](C(C)C)O[C@@H]2C1CC1 returned hgDAF-12 ag -4, NR1D1 modulator 5, DAX1 inh-1 -2, ssDAF-12 act -2 and hcDAF-12 act -3.
For CC(=O)N/N=C(/C)c1ccc(NC(=O)c2csc(C)c2C)cc1 the results were hgDAF-12 ag 17*, NR1D1 modulator -3, DAX1 inh-1 13*, ssDAF-12 act 0, hcDAF-12 act 5.8*, DAX1 inh-2 1, DAX1 conf 9.4*, SF1 AF2mut Luc 4.7*, hgDAF12 ag 16* and LXRb DAF12 ctr 0.
CN1CCN(c2ccc(-c3cccc(NC(=O)COc4ccc(Cl)cc4)c3)nn2)CC1 was read as hgDAF-12 ag 14*, NR1D1 modulator -7, DAX1 inh-1 7.9*, ssDAF-12 act 1, hcDAF-12 act 3, DAX1 inh-2 1, DAX1 conf 4.5*, SF1 AF2mut Luc 2, hgDAF12 ag 10 and LXRb DAF12 ctr 1.
`COCCNc1nc(-c2cc3ccccc3o2)cs1` gave hgDAF-12 ag 16*, NR1D1 modulator 0, DAX1 inh-1 6.7*, ssDAF-12 act 0, hcDAF-12 act 8.7*, DAX1 inh-2 1, DAX1 conf 9.9*, SF1 AF2mut Luc 7.2*, LXRb hcDAF ctr 2, hcDAF12 conf 7.5*, hgDAF12 ag 18* and LXRb DAF12 ctr 1.
O=C(c1cnn(-c2ccccc2)c1)c1ccccc1O was read as hgDAF-12 ag 23*, NR1D1 modulator -3, DAX1 inh-1 6.1*, ssDAF-12 act 1, hcDAF-12 act 7.9*, DAX1 inh-2 0, DAX1 conf 13*, SF1 AF2mut Luc 7.9*, LXRb hcDAF ctr 1, hcDAF12 conf 7.1*, hgDAF12 ag 20* and LXRb DAF12 ctr 1.
Cc1cc(=O)[nH]c(SCC(=O)Nc2cccc3ccccc23)c1C#N was read as NR1D1 modulator 0 and DAX1 inh-2 0.
For Oc1cc2c(cc1CN1CCc3ccccc3C1)OCO2 the results were hgDAF-12 ag 1, NR1D1 modulator -5, DAX1 inh-1 -1, ssDAF-12 act 0, hcDAF-12 act 0 and DAX1 inh-2 0.
CCCCCc1nnc(NC(=O)C2=COCCO2)s1 was read as hgDAF-12 ag 20*, NR1D1 modulator 4, DAX1 inh-1 11*, ssDAF-12 act 1.9*, hcDAF-12 act 9.0*, DAX1 inh-2 3, DAX1 conf 10*, SF1 AF2mut Luc 5.0*, LXRb hcDAF ctr 1, hcDAF12 conf 8.0*, hgDAF12 ag 14* and LXRb DAF12 ctr 1.
Screening CCCn1c(C)cc(/C=C(\C#N)C(=O)OCC(=O)Nc2ccc(OC)c(Cl)c2)c1C returned hgDAF-12 ag -1, NR1D1 modulator 7, DAX1 inh-1 0, ssDAF-12 act -1, hcDAF-12 act 1 and DAX1 inh-2 0.
For COc1ccc(Cl)cc1NC(=O)C1CCCO1 (stereo not given) the results were hgDAF-12 ag 1, NR1D1 modulator 0, DAX1 inh-1 0, ssDAF-12 act -1, hcDAF-12 act -2 and DAX1 inh-2 1.
`CCOC(=O)C(=C1Nc2ccccc2N1)n1c(-c2cccnc2)nc2ccccc21` gave hgDAF-12 ag 15*, NR1D1 modulator -1, DAX1 inh-1 5.1*, ssDAF-12 act 0, hcDAF-12 act 3, DAX1 conf 7.7*, SF1 AF2mut Luc 4.4*, hgDAF12 ag 13* and LXRb DAF12 ctr 1.
O=c1c2c3c(sc2nc2n1CCCCC2)CCC3 was read as hgDAF-12 ag 3, NR1D1 modulator -2, DAX1 inh-1 0, ssDAF-12 act -1, hcDAF-12 act 1 and DAX1 inh-2 0.
Screening O=S1(=O)CC(c2ccccc2)=NN=C(c2ccccc2)C1 returned hgDAF-12 ag 17*, NR1D1 modulator 1, DAX1 inh-1 7.6*, ssDAF-12 act 1.5*, hcDAF-12 act 9.5*, DAX1 inh-2 3, DAX1 conf 11*, SF1 AF2mut Luc 3.9*, LXRb hcDAF ctr 1, hcDAF12 conf 8.5*, hgDAF12 ag 16* and LXRb DAF12 ctr 1.
